Numbering of substitutions follows the chain as printed.

Common to all, as to test: PBM; 200 nM protein, PBS
Common to all, as to details: dsDNA, one strand shown

For test [1], the target named is NKX2-5 (Homo sapiens, UniProt P52952 125-210, R139K).
The target in test [2] is NKX2-5 (Homo sapiens, UniProt P52952 125-210).
For test [3], the target named is T1, NKX2-4 (Homo sapiens, UniProt Q9H2Z4 175-261, P217L).
T1 sequence: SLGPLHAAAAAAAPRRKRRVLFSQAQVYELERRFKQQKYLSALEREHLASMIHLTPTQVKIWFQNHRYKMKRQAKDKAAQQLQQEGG

Test [4] addresses T2, NKX2-4 (Homo sapiens, UniProt Q9H2Z4 175-261, T231S).
T2 sequence: T1 sequence with L43P, T57S

Test [5] addresses T3, NKX2-4 (Homo sapiens, UniProt Q9H2Z4 175-261).
T3 sequence: T1 sequence with L43P

The target in test [6] is T4, NKX2-4 (Homo sapiens, UniProt Q9H2Z4 175-261, R246Q).
T4 sequence: T1 sequence with L43P, R72Q

Test [7] has as its target T5, NKX2-6 (Homo sapiens, UniProt A6NCS4 118-204).
T5 sequence: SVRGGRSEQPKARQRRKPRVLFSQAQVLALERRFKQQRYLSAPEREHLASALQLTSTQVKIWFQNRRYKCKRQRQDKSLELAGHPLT

Test [8] addresses T6, NKX2-6 (Homo sapiens, UniProt A6NCS4 118-204, F151L).
T6 sequence: T5 sequence with F34L

Test [9] concerns the target T7, NKX2-6 (Homo sapiens, UniProt A6NCS4 118-204, R150C).
T7 sequence: T5 sequence with R33C

Test [10] addresses NKX3-2 (Homo sapiens, UniProt P78367 192-278, P234S).
Test [11] concerns the target NKX3-2 (Homo sapiens, UniProt P78367 192-278).
Test [12] deals with T8, VENTX (Homo sapiens, UniProt O95231 78-163, R121Q).
T8 sequence: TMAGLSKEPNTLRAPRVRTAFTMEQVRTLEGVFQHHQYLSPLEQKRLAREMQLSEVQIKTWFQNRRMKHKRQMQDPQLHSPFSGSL

Test [13] concerns the target T9, VENTX (Homo sapiens, UniProt O95231 78-163).
T9 sequence: T8 sequence with Q44R

The target in test [14] is T10, VENTX (Homo sapiens, UniProt O95231 78-163, Y115F).
T10 sequence: T8 sequence with Y38F, Q44R

In test [15] the target is ALX1 (Homo sapiens, UniProt Q15699 118-204, L144V).
Test [16] addresses ALX1 (Homo sapiens, UniProt Q15699 118-204, L144R).
The target of test [17] is ALX1 (Homo sapiens, UniProt Q15699 118-204).
Test [18] deals with HOXB6 (Homo sapiens, UniProt P17509 132-218, K202E).
HOXB6, sequence (P17509 132-218 K202E): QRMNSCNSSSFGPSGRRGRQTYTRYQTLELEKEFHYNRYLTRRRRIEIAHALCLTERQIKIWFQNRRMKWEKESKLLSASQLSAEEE

NKX2-5 (Homo sapiens, UniProt P52952 125-210), sequence (P52952 125-210): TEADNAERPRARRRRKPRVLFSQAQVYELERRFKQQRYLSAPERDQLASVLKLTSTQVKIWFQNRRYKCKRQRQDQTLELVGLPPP
NKX2-5 (Homo sapiens, UniProt P52952 125-210, R139K), sequence (P52952 125-210 R139K): as the sequence (P52952 125-210) above, with R15K counted along it
ALX1 (Homo sapiens, UniProt Q15699 118-204, L144R), sequence (Q15699 118-204 L144R): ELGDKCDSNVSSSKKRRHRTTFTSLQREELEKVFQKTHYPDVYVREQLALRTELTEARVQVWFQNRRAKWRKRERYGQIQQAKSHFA
ALX1 (Homo sapiens, UniProt Q15699 118-204, L144V), sequence (Q15699 118-204 L144V): as the sequence (Q15699 118-204 L144R) above, with R27V counted along it
NKX3-2 (Homo sapiens, UniProt P78367 192-278), sequence (P78367 192-278): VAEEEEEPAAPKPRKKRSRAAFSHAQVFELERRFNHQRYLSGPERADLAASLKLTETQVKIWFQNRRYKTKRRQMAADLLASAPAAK
ALX1 (Homo sapiens, UniProt Q15699 118-204), sequence (Q15699 118-204): as the sequence (Q15699 118-204 L144R) above, with R27L counted along it
NKX3-2 (Homo sapiens, UniProt P78367 192-278, P234S), sequence (P78367 192-278 P234S): as the sequence (P78367 192-278) above, with P43S counted along it

For the sequence CATGCGCC, the binding signal in test [1] was 8.86 upbm affinity estimate (log intensity, higher = more binding, comparable within an allelic series); in test [2], 8.85 upbm affinity estimate (log intensity, higher = more binding, comparable within an allelic series).
Turning to TACCGGTA, the binding signal in [1] was 8.84 upbm affinity estimate (log intensity, higher = more binding, comparable within an allelic series); in [3], 9.99 upbm affinity estimate (log intensity, higher = more binding, comparable within an allelic series); in [4] it was 10.1 upbm affinity estimate (log intensity, higher = more binding, comparable within an allelic series); in [5] it was 9.94 upbm affinity estimate (log intensity, higher = more binding, comparable within an allelic series); in test [6], 10.1 upbm affinity estimate (log intensity, higher = more binding, comparable within an allelic series); in test [2], 8.86 upbm affinity estimate (log intensity, higher = more binding, comparable within an allelic series).
Turning to CACTTCAG, the binding signal in test [1] was 12.4 upbm affinity estimate (log intensity, higher = more binding, comparable within an allelic series); in [3], 12.6 upbm affinity estimate (log intensity, higher = more binding, comparable within an allelic series); in test [4], 12.9 upbm affinity estimate (log intensity, higher = more binding, comparable within an allelic series); in [5] it was 12.4 upbm affinity estimate (log intensity, higher = more binding, comparable within an allelic series); in test [7], 13.4 upbm affinity estimate (log intensity, higher = more binding, comparable within an allelic series); in [6] it was 13.1 upbm affinity estimate (log intensity, higher = more binding, comparable within an allelic series). The binding signal in test [8] is 10.8 upbm affinity estimate (log intensity, higher = more binding, comparable within an allelic series); in test [2] it was 12.3 upbm affinity estimate (log intensity, higher = more binding, comparable within an allelic series).
As for CGTGCGGC, the binding signal was 8.72 upbm affinity estimate (log intensity, higher = more binding, comparable within an allelic series) in test [1]; 9.48 upbm affinity estimate (log intensity, higher = more binding, comparable within an allelic series) in [3]; 9.35 upbm affinity estimate (log intensity, higher = more binding, comparable within an allelic series) in [4]; 9.44 upbm affinity estimate (log intensity, higher = more binding, comparable within an allelic series) in test [5]; 9.47 upbm affinity estimate (log intensity, higher = more binding, comparable within an allelic series) in test [6]; 8.8 upbm affinity estimate (log intensity, higher = more binding, comparable within an allelic series) in test [2].
CGGTGCAG: the binding signal in test [1] was 8.83 upbm affinity estimate (log intensity, higher = more binding, comparable within an allelic series); in [3], 9.49 upbm affinity estimate (log intensity, higher = more binding, comparable within an allelic series); in [4] it was 9.46 upbm affinity estimate (log intensity, higher = more binding, comparable within an allelic series); in test [5], 9.46 upbm affinity estimate (log intensity, higher = more binding, comparable within an allelic series); in test [6], 9.48 upbm affinity estimate (log intensity, higher = more binding, comparable within an allelic series); in test [2], 8.91 upbm affinity estimate (log intensity, higher = more binding, comparable within an allelic series).
In the case of AAGTGGAC, the binding signal in [1] was 12.5 upbm affinity estimate (log intensity, higher = more binding, comparable within an allelic series); in test [3] it was 12.4 upbm affinity estimate (log intensity, higher = more binding, comparable within an allelic series); in [4], 12.9 upbm affinity estimate (log intensity, higher = more binding, comparable within an allelic series); in test [9], 11.8 upbm affinity estimate (log intensity, higher = more binding, comparable within an allelic series); in test [7], 13.4 upbm affinity estimate (log intensity, higher = more binding, comparable within an allelic series); in test [8] it was 10.4 upbm affinity estimate (log intensity, higher = more binding, comparable within an allelic series). The binding signal in test [10] was 12.7 upbm affinity estimate (log intensity, higher = more binding, comparable within an allelic series); in [2], 12.4 upbm affinity estimate (log intensity, higher = more binding, comparable within an allelic series); in test [11] it was 12.8 upbm affinity estimate (log intensity, higher = more binding, comparable within an allelic series).
For the sequence CACTTCAA, the binding signal is 12.4 upbm affinity estimate (log intensity, higher = more binding, comparable within an allelic series) in test [1]; 12.6 upbm affinity estimate (log intensity, higher = more binding, comparable within an allelic series) in [3]; 13 upbm affinity estimate (log intensity, higher = more binding, comparable within an allelic series) in [4]; 12.5 upbm affinity estimate (log intensity, higher = more binding, comparable within an allelic series) in test [5]; 11.6 upbm affinity estimate (log intensity, higher = more binding, comparable within an allelic series) in test [9]; 13.1 upbm affinity estimate (log intensity, higher = more binding, comparable within an allelic series) in test [6]. The binding signal was 10.9 upbm affinity estimate (log intensity, higher = more binding, comparable within an allelic series) in test [8] and 12.4 upbm affinity estimate (log intensity, higher = more binding, comparable within an allelic series) in test [2].
On to CCGGTGGC, for which the binding signal is 8.61 upbm affinity estimate (log intensity, higher = more binding, comparable within an allelic series) in test [1]; 7.92 upbm affinity estimate (log intensity, higher = more binding, comparable within an allelic series) in test [12]; 8.15 upbm affinity estimate (log intensity, higher = more binding, comparable within an allelic series) in test [13]; 8 upbm affinity estimate (log intensity, higher = more binding, comparable within an allelic series) in test [14]; 6.52 upbm affinity estimate (log intensity, higher = more binding, comparable within an allelic series) in [15]; 6.41 upbm affinity estimate (log intensity, higher = more binding, comparable within an allelic series) in test [16]. Further, the binding signal was 6.47 upbm affinity estimate (log intensity, higher = more binding, comparable within an allelic series) in test [17] and 8.93 upbm affinity estimate (log intensity, higher = more binding, comparable within an allelic series) in [2].
Regarding ATAATGGG, the binding signal is 10.9 upbm affinity estimate (log intensity, higher = more binding, comparable within an allelic series) in [1]; 11.4 upbm affinity estimate (log intensity, higher = more binding, comparable within an allelic series) in test [12]; 12.4 upbm affinity estimate (log intensity, higher = more binding, comparable within an allelic series) in test [13]; 11.4 upbm affinity estimate (log intensity, higher = more binding, comparable within an allelic series) in [14]; 9.9 upbm affinity estimate (log intensity, higher = more binding, comparable within an allelic series) in [18]; 11 upbm affinity estimate (log intensity, higher = more binding, comparable within an allelic series) in [2].
Regarding ACACTTGA, the binding signal is 13 upbm affinity estimate (log intensity, higher = more binding, comparable within an allelic series) in test [1]; 12.7 upbm affinity estimate (log intensity, higher = more binding, comparable within an allelic series) in [3]; 13.2 upbm affinity estimate (log intensity, higher = more binding, comparable within an allelic series) in [4]; 12.6 upbm affinity estimate (log intensity, higher = more binding, comparable within an allelic series) in test [5]; 12 upbm affinity estimate (log intensity, higher = more binding, comparable within an allelic series) in [9]; 13.9 upbm affinity estimate (log intensity, higher = more binding, comparable within an allelic series) in [7]. The binding signal in test [6] is 13.4 upbm affinity estimate (log intensity, higher = more binding, comparable within an allelic series); in test [8] it was 11.4 upbm affinity estimate (log intensity, higher = more binding, comparable within an allelic series); in test [2], 12.9 upbm affinity estimate (log intensity, higher = more binding, comparable within an allelic series).

Values taken from paper PMC11006913.
